Measured values from PubChem BioAssay (NCATS).

Assay: Cell Proliferation Assay against the TMD8 Cell Line (AID 651645);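 further: cells exposed to compound for 48 h before reading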
Details: TMD8 DLBCL cell line proliferation/viability; at 46.1 µM (top of the series)
Excerpt: One class of targeted therapeutics showing early clinical success in killing of ABC DLBCL lines are small molecule inhibitors of the Bruton tyrosine kinase (BTK) 11.
Prior to any combination assays, using an NCATS developed oncology compound library called the Mechanism of Interrogation Plate (MIPE), two well studied ABC DLBCL lines (TMD8 and HBL1) were screened using a cell viability assay (CellTiterGlo) and a 12-point titration series for each single agent. These initial experiments offered insight into the concentration range that offered the best coverage of activity and non-activity to assure relevant data is generated. In addition to the viability signature associated with this library, we examined the apoptotic response of each agent versus the TMD8 line as judged by caspase 3/7 activation. Activity was assayed at both 8 and 16 hour time-points to gain an appreciation of which agents induced an apoptotic response in a reasonable timeframe from a therapeutic exposure perspective. MIPE was also assayed for single agent viability in a human mesenchymal stem cell (hMSC) line as a surrogate of each library member's potential therapeutic index.
A total of 500 log growing TMD8 cells are seeded per well in 5 uL of a RPMI with glutamine (or Glutamax), without phenol red plus 5% FBS and 1X Pen/Strep into 1536 -solid white high base tissue culture treated Greiner One Bio Plates (789173-F) using a multidrop combi dispenser and a small sterile cassette. Compounds and controls totaling 23nL per well (negative control DMSO and positive control 9.2 uM Bortezomib-final) are immediately added to the plates using a 1536 head pin tool from Kalypsys. The plates are then covered with stainless steel gasket lids from Kalypsys and incubated for 48 hours at 37C under 95% relative humidity with 5% CO2. After 48 hours, the plates are removed and allowed to reach room temperature before 3 uL of Cell Titer Glo reagent (Promega) is added using an Aurora Flying Reagent Dispenser Bioraptor. The plates are then spun at 1000 rpms to remove bubbles and incubated for 15 minutes at room temperature before read on a ViewLux using a luminescent filter with a 10 second exposure. The relative luciferase units are used to calculated percent activity using DMSO as 100% and Bortezomib as 0%.

Going from `CC(C)n1c(C=C[C@H](O)C[C@H](O)CC(=O)O)c(-c2ccc(F)cc2)c2ccccc21` to `COc1ccc(C(=O)c2c(C)n(CCN3CCOCC3)c3ccccc23)cc1`, the viability (% of control) falls from 83.4% to 18.8%.

Compared with `Cc1sc2c(c1C)C(c1ccc(Cl)cc1)=N[C@@H](CC(=O)OC(C)(C)C)c1nnc(C)n1-2`, `Cc1cc(SCc2sc(-c3ccc(C(F)(F)F)c(F)c3)nc2C)ccc1OCC(=O)O` is higher in viability (% of control): 2.73% for the first, 80.8% for the second.

Compared with `CNC(=O)N1N=C(c2ccc(N)cc2)c2cc3c(cc2CC1C)OCO3` (stereo not given), `CNC(=O)c1ccc(N2C(=S)N(c3ccc(C#N)c(C(F)(F)F)c3)C(=O)C23CCC3)cc1F` is higher in viability (% of control): 5.8% for the first, 71.2% for the second.

Compared with `C[C@@H]1[C@@H](C(=O)C[C@H]2O[C@@H]3O[C@]4(C)CC[C@@H]5[C@H](C)CC[C@@H]([C@H]2C)[C@@]35OO4)O[C@@H]2O[C@]3(C)CC[C@H]4[C@H](C)CC[C@@H]1[C@@]24OO3`, `C[C@@H]1[C@@H](CC(C[C@H]2O[C@@H]3O[C@]4(C)CC[C@@H]5[C@H](C)CC[C@@H]([C@H]2C)[C@@]35OO4)C[S+](=O)([O-])c2ccc(COC(=O)N(C)C)cc2)O[C@@H]2O[C@]3(C)CC[C@H]4[C@H](C)CC[C@@H]1[C@@]24OO3` (stereo not given in full) is lower in viability (% of control): 6.12% for the first, 5.05% for the second.

First: Cn1cc(C2=C(c3cn(C4CCN(Cc5ccccn5)CC4)c4ccccc34)C(=O)NC2=O)c2ccccc21
Second: COC1(CS(=O)c2ccccc2)CCN(CCc2c[nH]c3ccc(F)cc23)CC1 (stereo not given)
The viability (% of control) of the first is lower: 3.76% for the first, 79.9% for the second.

Compared with `CC(O)(CS(=O)(=O)c1ccc(F)cc1)C(=O)Nc1ccc(C#N)c(C(F)(F)F)c1` (stereo not given), `O=C(O)C(=O)c1cn(Cc2ccccc2)c2ccc(-c3ccc(OC(F)(F)F)cc3)cc12` is lower in viability (% of control): 109% for the first, 75.1% for the second.

First: COC[C@H]1OC(=O)c2coc3c2[C@@]1(C)C1=C(C3=O)C2CCC(=O)[C@@]2(C)C[C@H]1OC(C)=O (stereo not given in full)
Second: C[C@]12CCC(=O)C(O)=C1CC[C@@H]1[C@@H]2CC[C@]2(C)C(=O)CC[C@@H]12
The viability (% of control) of the first is lower: 17.1% for the first, 87.8% for the second.

Going from `CS(=O)c1ccc(-c2nc(-c3ccc(F)cc3)c(-c3ccncc3)[nH]2)cc1` (stereo not given) to `O=c1c(O)c(-c2ccc(O)c(O)c2)oc2cc(O)cc(O)c12`, the viability (% of control) falls from 92.2% to 46.1%.

Going from `Cn1c(CCCC(=O)O)nc2cc(N(CCCl)CCCl)ccc21` to `CN(C)CCN(C)CCc1ccc(Cl)c(Cl)c1`, the viability (% of control) falls from 95.4% to 74%.

Compared with `CCCCC/C=C\C/C=C\C/C=C\C/C=C\CCCC(=O)NC1CC1`, `CC1=C2C[C@@H]3[C@@H](CC=C4C[C@@H](O)CC[C@@]43C)[C@@H]2CC[C@]12O[C@H]1C[C@H](C)CN[C@H]1[C@H]2C` is lower in viability (% of control): 86.9% for the first, 62.9% for the second.
